{"source": "the supplement of paper PMC13380429", "note": "Counter-ions that a name gives are not always drawn."}
{"system": "Vero E6 infected with SARS-CoV-2", "assay": "morphology score (similarity to uninfected cells); higher = more like uninfected cells", "settings": "24 h"}
{"smiles": "COCCOC(=O)C1=C(C)NC(C)=C(C(=O)OC(C)C)C1c1cccc([N+](=O)[O-])c1", "note": "(stereo not given) [nimodipine] (10 µM)", "morphology score": 0.14}
{"smiles": "O=C(O)/C=C1\\CCCc2ccccc2[C@H]1O", "note": "(racemic) (10 µM)", "morphology score": 0.0116}
{"smiles": "CC[C@@H](C(=O)[C@@H](C)[C@@H](O)[C@H](C)[C@@H]1O[C@@H]([C@@H](CC)C(=O)O)CC[C@@H]1C)[C@H]1O[C@]2(C=C[C@@H](O)[C@]3(CC[C@@](C)([C@H]4CC[C@](O)(CC)[C@H](C)O4)O3)O2)[C@H](C)C[C@@H]1C", "note": "[Salinomycin (Procoxacin)] (10 µM)", "morphology score": -0.00386}
{"smiles": "CS(=O)(=O)Nc1ccc2oc3c(OC(F)F)ccc(C(=O)Nc4c(Cl)cncc4Cl)c3c2c1", "note": "[oglemilast] (10 µM)", "morphology score": 0.291}
{"smiles": "CC(=O)O[C@]1(C(C)=O)CC[C@H]2[C@@H]3C[C@H](C)C4=CC(=O)CC[C@]4(C)[C@H]3CC[C@@]21C", "note": "[medroxyprogesterone-acetate] (10 µM)", "morphology score": 0.153}
{"smiles": "O=C(O)C1=C[C@@H](O)[C@@H](O)[C@H](O)C1", "note": "[shikimic-acid] (10 µM)", "morphology score": 0.0235}
{"smiles": "CN(Cc1ccccc1)C(=O)[C@H](Cc1ccc2ccccc2c1)NC(=O)[C@@H]1CCCN1C(=O)Nc1ccccc1[N+](=O)[O-]", "note": "(10 µM)", "morphology score": 0.00351}
{"smiles": "COc1ccc(/C=C/C(=O)/C=C(O)/C=C/c2ccc(OC)c(OC)c2)cc1OC", "note": "(10 µM)", "morphology score": 0.335}
{"smiles": "c1cc(CN2CCCNCCNCCCNCC2)ccc1CN1CCCNCCNCCCNCC1", "note": "[plerixafor] (10 µM)", "morphology score": 0.0853}
{"smiles": "COc1ccc(CCc2nc3cc(-c4c(C)noc4C)ccc3n2C[C@H](C)N2CCOCC2)cc1Cl", "note": "(0.833333 µM)", "morphology score": -0.0905}
{"smiles": "c1ccc(CNc2ncnc3[nH]cnc23)cc1", "note": "[6-benzylaminopurine] (10 µM)", "morphology score": 0.186}
{"smiles": "CCCCCCN(CCCCCC)C(=O)Cc1c(-c2ccc(Cl)cc2)[nH]c2ccc(Cl)cc12", "note": "(10 µM)", "morphology score": -0.00824}
{"smiles": "CC(C)(CCCCCC(O)CCCCCC(C)(C)C(=O)O)C(=O)O", "note": "[bempedoic-acid] (10 µM)", "morphology score": 0.0218}
{"smiles": "C=CC1=C(C)C2=CC3=NC(=C(CC(=O)O)C4=NC(=C(C)C4=C(O)O)C=c4[nH]c(c(C)c4CC)=CC1=N2)C(CCC(=O)O)C3C", "note": "(stereo not given) [chlorophyllin] (10 µM)", "morphology score": 0.148}
{"smiles": "Cc1cc(OCc2nc(-c3ccccc3Cl)cs2)ccc1OCC(=O)O", "note": "[GPR120-modulator-1] (10 µM)", "morphology score": -0.0706}
{"smiles": "O=C(c1cc2ccccc2o1)N1CCN(Cc2ccccc2)CC1", "note": "[befuraline] (10 µM)", "morphology score": -0.00895}
{"smiles": "CCOP(=S)(OCC)Oc1cc(C)nc(C(C)C)n1", "note": "[dimpylate] (10 µM)", "morphology score": -0.0379}
{"smiles": "C[N+](C)(C)CCOC(=O)CCC(=O)OCC[N+](C)(C)C", "note": "[succinylcholine-chloride] (10 µM)", "morphology score": -0.0136}
{"smiles": "Nc1nc(O)c2ncn(CCC(CO)CO)c2n1", "note": "[penciclovir] (10 µM)", "morphology score": 0.0743}
{"smiles": "COc1ccsc1CNCC[C@@]1(c2ccccn2)CCOC2(CCCC2)C1", "note": "(10 µM)", "morphology score": -0.0456}
{"smiles": "CCN(CC)CCOC(=O)C1(C2CCCCC2)CCCCC1", "note": "[dicycloverine] (10 µM)", "morphology score": 0.311}
{"smiles": "C#C[C@]1(O)CC[C@H]2[C@@H]3CCC4=Cc5oncc5C[C@]4(C)[C@H]3CC[C@@]21C", "note": "[danazol] (10 µM)", "morphology score": 0.377}
{"smiles": "O=C(O)CNC(=O)c1nc(Cl)c2ccccc2c1O", "note": "(10 µM)", "morphology score": 0.17}
{"smiles": "C[C@@H]1COCCN1c1cc(C2([S@](C)(=N)=O)CC2)nc(-c2ccnc3[nH]ccc23)n1", "note": "(0.833333 µM)", "morphology score": 0.0164}
{"smiles": "CCCC(CCC)C(=O)NCC(N)=O", "note": "[valrocemide] (10 µM)", "morphology score": 0.062}
{"smiles": "CNC(=O)c1cc2c(cn1)[nH]c1ccccc12", "note": "(10 µM)", "morphology score": 0.241}
{"smiles": "CCCCCCCCCCC(=O)O[C@H]1CC[C@H]2[C@@H]3CCC4=CC(=O)CC[C@]4(C)[C@H]3CC[C@]12C", "note": "[Testosterone (undecanoate)] (10 µM)", "morphology score": 0.107}
{"smiles": "O=C(O)Cn1nnc(-c2cc(N3CCC(Oc4cc(F)ccc4Br)CC3)no2)n1", "note": "(10 µM)", "morphology score": 0.00994}
{"smiles": "CCCCCCCCCCCCCC(=O)OC(C)C", "note": "[isopropyl-myristate] (10 µM)", "morphology score": 0.235}
{"smiles": "CN(C)CCCSC(=N)N", "note": "[dimaprit] (10 µM)", "morphology score": 0.245}
{"smiles": "CC(N)CCCC(C)(C)O", "note": "(stereo not given) [heptaminol] (10 µM)", "morphology score": -0.15}
{"smiles": "COC(=O)[C@H](Cc1ccccc1)NC(=O)[C@@H](N)CC(=O)O", "note": "[aspartame] (10 µM)", "morphology score": 0.172}
{"smiles": "Cc1ccc(C)c(OCCCC(C)(C)C(=O)O)c1", "note": "[gemfibrozil] (10 µM)", "morphology score": -0.0506}
{"smiles": "C[C@H](/C=C/[C@H](C)C(C)(C)O)[C@H]1CC[C@H]2/C(=C/C=C3C[C@@H](O)C[C@H](O)C3)CCC[C@]12C", "note": "[paricalcitol] (10 µM)", "morphology score": 0.0995}
{"smiles": "CCC(=O)NCC[C@@H]1CCc2ccc3c(c21)CCO3", "note": "[ramelteon] (10 µM)", "morphology score": 0.00565}
{"smiles": "Cc1ccccc1N(C)C(=O)c1ccc([S+]([O-])c2nccs2)c([N+](=O)[O-])c1", "note": "(stereo not given) (0.833333 µM)", "morphology score": -0.0736}
{"smiles": "CCS(=O)(=O)CCn1c([N+](=O)[O-])cnc1C", "note": "[tinidazole] (10 µM)", "morphology score": 0.142}
{"smiles": "Cc1nc(N)sc1CCN", "note": "[amthamine] (10 µM)", "morphology score": 0.148}
{"smiles": "CN1CC[C@H](c2c(O)cc(O)c3c(=O)cc(-c4ccccc4Cl)oc23)[C@H](O)C1", "note": "[alvocidib] (10 µM)", "morphology score": -0.17}
{"smiles": "CN[C@@H]1[C@H](O[C@H]2[C@H](O[C@H]3[C@H](O)[C@@H](O)[C@H](N=C(N)N)[C@@H](O)[C@@H]3N=C(N)N)O[C@@H](C)[C@]2(O)C=O)O[C@@H](CO)[C@H](O)[C@H]1O", "note": "[STREPTOMYCIN SULFATE [5mM; 10% aq DMSO + 5mM ethanolamine]] (10 µM)", "morphology score": 0.104}
